Read-out in assay [1]: Interleukin-8 (IL8), CXCL8 (gene 3576)
Kind of assay: BSK_MyoF_IL8: BioMAP Diversity Plus: MyoF Assay for Interleukin-8 (IL8) Biomarker Activity (AID 2284261). The following applies: primary human lung fibroblasts. An outline of the steps:
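IL-8 quantified by ELISA after 24 h compound exposure of primary human lung fibroblasts. SRB staining of parallel cultures flagged cytotoxicity; DMSO served as baseline.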

Read-out in a further assay: Decorin, DCN (gene 1634)
Kind of assay: BSK_MyoF_Decorin: BioMAP Diversity Plus: MyoF Assay for Decorin Biomarker Activity (AID 2284265). Conditions: primary human lung fibroblasts. The gist of the method: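 Decorin protein was quantified by ELISA 24 h after chemical addition to primary human lung fibroblasts and analysed as increase over DMSO. Cytotoxicity was tracked in parallel cultures by SRB total-protein staining read at 560 nm.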

Read-out in assay [2]: Eotaxin 3, CCL26 (gene 10344)
Put plainly: BSK_BF4T_Eotaxin3: BioMAP Diversity Plus: BF4T Assay for Eotaxin 3 Biomarker Activity (AID 2284258). The following applies: primary human bronchial epithelial cells with fibroblasts. The gist of the method: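 Co-culture of human bronchial epithelial cells and dermal fibroblasts, exposed to chemicals for 24 h versus DMSO. Eotaxin-3 quantified by ELISA; cytotoxicity checked in parallel cultures by sulforhodamine B total-protein staining.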

Read-out in assay [3]: Monocyte Chemoattractant Protein-1 (MCP1), CCL2 (gene 6347)
Kind of assay: BSK_BF4T_MCP1: BioMAP Diversity Plus: BF4T Assay for Monocyte Chemoattractant Protein-1 (MCP1) Biomarker Activity (AID 2284259). The following applies: primary human bronchial epithelial cells with fibroblasts. The gist of the method:
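Co-culture of bronchial epithelial cells and dermal fibroblasts dosed with chemical; MCP-1 measured by ELISA 24 h later. Activity fitted in positive direction versus DMSO; cytotoxicity checked by SRB staining in parallel cultures.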

Read-out in assay [4]: Intercellular Adhesion Molecule 1 (ICAM1), ICAM1 (gene 3383)
Put plainly: BSK_BF4T_ICAM1: BioMAP Diversity Plus: BF4T Assay for Intercellular Adhesion Molecule 1 (ICAM1) Biomarker Activity (AID 2284260). Conditions: primary human bronchial epithelial cells with fibroblasts. An outline of the steps:
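Co-culture of human bronchial epithelial cells and dermal fibroblasts exposed 24 h to chemical; cell-surface ICAM-1 quantified by ELISA. Parallel SRB total-protein staining assessed cytotoxicity; activity fitted relative to DMSO.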

Read-out in another assay: CD90, THY1 (gene 7070)
Put plainly: BSK_BF4T_CD90: BioMAP Diversity Plus: BF4T Assay for CD90 Biomarker Activity (AID 2284262). Conditions: primary human bronchial epithelial cells with fibroblasts. The gist of the method:
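Co-culture of human bronchial epithelial cells and dermal fibroblasts, 24 h compound exposure. Cell-surface CD90 measured by ELISA relative to DMSO; parallel SRB total-protein staining for cytotoxicity.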

Read-out in assay [5]: Interleukin-8 (IL8), CXCL8 (gene 3576)
Put plainly: BSK_BF4T_IL8: BioMAP Diversity Plus: BF4T Assay for Interleukin-8 (IL8) Biomarker Activity (AID 2284263). The following applies: primary human bronchial epithelial cells with fibroblasts. The gist of the method:
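Human bronchial epithelial cells with dermal fibroblasts co-culture; IL-8 measured by ELISA 24 hours after dosing, fitted vs DMSO. Cytotoxicity tracked in parallel cultures by SRB total-protein staining.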

Read-out in assay [6]: Interleukin-1 alpha (IL1a), IL1A (gene 3552)
Kind of assay: BSK_BF4T_IL1a: BioMAP Diversity Plus: BF4T Assay for Interleukin-1 alpha (IL1a) Biomarker Activity (AID 2284264). The following applies: primary human bronchial epithelial cells with fibroblasts. An outline of the steps: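 Human bronchial epithelial cells co-cultured with dermal fibroblasts, dosed and read at 24 h. Secreted/surface IL-1α quantified by ELISA; gain-of-signal fitted relative to DMSO baseline. Parallel SRB total-protein staining tracked cytotoxicity.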

Read-out in the next assay: KRT18 (gene 3875)
Kind of assay: BSK_BF4T_Keratin818: BioMAP Diversity Plus: BF4T Assay for Keratin 818 Biomarker Activity (AID 2284266). Conditions: primary human bronchial epithelial cells with fibroblasts. The gist of the method:
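Co-culture of human bronchial epithelial cells and dermal fibroblasts, chemical exposure 24 h. Keratin 8/18 measured by ELISA; positive-direction fit vs DMSO. SRB total protein run in parallel cultures for cytotoxicity.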

Active and inactive are the calls of the source. Rule for the calls: active = hit-call score of the fitted dose curve at least 0.9, where 1 is the maximum; inactive = score below 0.9.

Consider `CO[Si](OC)(c1ccccc1)c1ccccc1`, for which the outcome in assay [1] is “inactive”; with Decorin, DCN (gene 1634) it was “inactive”.

With `CCCCCCCCCCCCCCCC[N+](C)(C)Cc1ccccc1`, the concentration at half-maximal activity (AC50) was 5.84 µM (active) in [1] and 9.35 µM (active) with Decorin, DCN (gene 1634).

Consider `Oc1ccc(Nc2ccccc2)cc1`, for which the AC50 in [1] is 3.97 µM (active). Also, the outcome with Decorin, DCN (gene 1634) was inactive.

As to `CCCCOCCOCCOC(=O)CCCCC(=O)OCCOCCOCCCC`, the outcome is “inactive” in [1] and “inactive” with Decorin, DCN (gene 1634).

On to `CCCCCCCOC(=O)c1ccccc1C(=O)OCCCCCCC`, for which the outcome in [1] is “inactive”; in the assay with Decorin, DCN (gene 1634), “inactive”.

As to `CC(=O)Nc1ccc(N=Nc2cc(C)ccc2O)cc1`, the outcome in assay [1] was “inactive”; with Decorin, DCN (gene 1634) it was “inactive”.

In the case of `FC(F)(F)C(F)(F)C(F)(F)C(F)(F)C(F)(F)C(F)(F)C(F)(F)C(F)(F)F`, the outcome in [2] was “inactive”; in [3], “inactive”; in assay [4], “inactive”; in assay [1], “inactive”; with CD90, THY1 (gene 7070) it was “inactive”; in assay [5], “inactive”. Moreover, the outcome in assay [6] is “inactive”; with Decorin, DCN (gene 1634), “inactive”; with KRT18 (gene 3875) it was “inactive”.

With `C=CC/C=C/C/C=C/C/C=C/C`, the outcome was “inactive” in assay [1] and “inactive” with Decorin, DCN (gene 1634).

On to `O=C(O)C(F)(F)C(F)(F)OC(F)(F)F`, for which the outcome in [2] was “inactive”; in assay [3], “inactive”; in assay [4] it was “inactive”; in assay [1], “inactive”; in the assay with CD90, THY1 (gene 7070), “inactive”; in [5] it was “inactive”. Besides, the outcome in assay [6] was “inactive”; in the assay with Decorin, DCN (gene 1634), “inactive”; with KRT18 (gene 3875), “inactive”.

Consider `C=C(C)C(=O)OCC(F)(F)C(F)(F)C(F)(F)C(F)(F)C(F)(F)C(F)(F)C(F)(F)F`, for which the outcome is “inactive” in assay [2]; “inactive” in assay [3]; “inactive” in [4]; “inactive” in [1]; “inactive” with CD90, THY1 (gene 7070); “inactive” in assay [5]. In addition, the outcome in assay [6] is “inactive”; with Decorin, DCN (gene 1634), “inactive”; in the assay with KRT18 (gene 3875), “inactive”.

With `CCN(CC)c1ccc2c(C)cc(=O)oc2c1`, the outcome in [1] is “inactive”; in the assay with Decorin, DCN (gene 1634), “inactive”.

Turning to `FC(F)(F)C(F)(F)C(F)(F)CI`, the outcome in assay [2] was “inactive”; in [3] it was “inactive”; in [4], “inactive”; in assay [1] it was “inactive”; in the assay with CD90, THY1 (gene 7070) it was “inactive”; in assay [5], “inactive”. For the same compound, the outcome was “inactive” in assay [6]; “inactive” in the assay with Decorin, DCN (gene 1634); “inactive” with KRT18 (gene 3875).

With `CCO[Si](CCC(F)(F)C(F)(F)C(F)(F)C(F)(F)C(F)(F)C(F)(F)F)(OCC)OCC`, the outcome is “inactive” in assay [2]; “inactive” in assay [3]; “inactive” in assay [4]; “inactive” in assay [1]; “inactive” with CD90, THY1 (gene 7070); “inactive” in [5]. Moreover, the outcome is “inactive” in assay [6]; “inactive” in the assay with Decorin, DCN (gene 1634); “inactive” with KRT18 (gene 3875).

Consider `O[Si](c1ccccc1)(c1ccccc1)c1ccccc1`, for which the half-maximal activity concentration (AC50) in assay [1] was 8.82 µM (active). Moreover, the result with Decorin, DCN (gene 1634) was inactive.

As to `FC(F)(F)C(F)(F)C(F)(F)C(F)(F)C(F)(F)C(F)(F)C(F)(F)C(F)(F)CCS`, the outcome is “inactive” in assay [2]; “inactive” in assay [3]; “inactive” in [4]; “inactive” in assay [1]; “inactive” with CD90, THY1 (gene 7070); “inactive” in assay [5]. The outcome in [6] was “inactive”; with Decorin, DCN (gene 1634), “inactive”; with KRT18 (gene 3875), “inactive”.

With `OCCCC(F)(F)C(F)(F)C(F)(F)F`, the outcome is “inactive” in [2]; “inactive” in assay [3]; “inactive” in assay [4]; “inactive” in [1]; “inactive” in the assay with CD90, THY1 (gene 7070); “inactive” in [5]. Besides, the outcome is “inactive” in assay [6]; “inactive” in the assay with Decorin, DCN (gene 1634); “inactive” with KRT18 (gene 3875).

On to `COC(=O)CCC(F)(F)C(F)(F)C(F)(F)C(F)(F)F`, for which the outcome in assay [2] was “inactive”; in assay [3], “inactive”; in assay [4], “inactive”; in assay [1], “inactive”; in the assay with CD90, THY1 (gene 7070), “inactive”; in assay [5] it was “inactive”. In addition, the outcome in assay [6] was “inactive”; with Decorin, DCN (gene 1634), “inactive”; with KRT18 (gene 3875) it was “inactive”.

As to `Nc1ccc([N+](=O)[O-])cc1O`, the outcome in [1] was “inactive”; with Decorin, DCN (gene 1634) it was “inactive”.

For the compound `CCCCCCCCC(F)(F)C(F)(F)C(F)(F)C(F)(F)C(F)(F)C(F)(F)F`, the outcome was “inactive” in assay [2]; “inactive” in assay [3]; “inactive” in assay [4]; “inactive” in [1]; “inactive” with CD90, THY1 (gene 7070); “inactive” in assay [5]. Also, the outcome in assay [6] was “inactive”; with Decorin, DCN (gene 1634), “inactive”; with KRT18 (gene 3875), “inactive”.
